Measurements from PubChem BioAssay AID878 (University of Pittsburgh Molecular Library Screening Center, 2007).
Hit rate of the full screen: of about 200,000 compounds, about 65 (0.03%) were called active. The sample holds actives, similar compounds and a random draw of the others, so the mix is not that of the screen.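 The calls were made as follows: active = activation of at least 50% relative to the plate's high and low controls in the primary single-dose screen; inactive = activation below 50%.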

Experiment: compounds producing H2O2 with reducing agent – biochemical, NIH compound library profiling, artefact control for MLSCN library redox annotation, primary screen (AID 878);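 also: compound incubated with DTT at 0.8 mM final as the reducing agent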
Details: DTT-dependent redox cycling H2O2, phenol red/HRP absorbance; at 10 µM; stronger effect = higher value; 100% = 100 µM peroxide control, 0% = buffer

activation, inactive:
O=C(CN(C(=O)c1csnn1)c1cccc(F)c1)NCc1ccc(F)cc1 0.3%, C=C(C)CNC(=S)N/N=C/c1ccccc1OCC(=O)O -0.31%, COc1ccc(NC(=O)c2ccccc2[N+](=O)[O-])cc1OC 0.48%, O=C(Nc1ccc(Br)cn1)c1ccc([N+](=O)[O-])o1 -1.5%, Cc1cc(C)c(C#N)c(N2CCC(C(N)=O)CC2)n1 -1.8%, O=C(NN1C(=O)C2C3C=CC(C3)C2C1=O)c1ccco1 (stereo not given) -0.88%, COc1ccccc1CC(NC(C)=O)C(=O)NC1CCN(C(=O)Nc2ccccc2Cl)CC1 (stereo not given) -0.13%, CCn1c(SCC(=O)N(C)C2CCS(=O)(=O)C2)nnc1-c1cccs1 (stereo not given) -1.15%, COC(=O)c1nc(NC(=O)c2ccc(C(C)(C)C)cc2)n[nH]1 -0.33%, O=C(C1CCN(S(=O)(=O)c2ccc(Br)s2)CC1)N1CCN(C2CCCCC2)CC1 0.46%, CSCCNCc1cn(-c2ccc(F)cc2F)nc1-c1ccccc1C 0.48%, COC(=O)Cc1ccc(OCC(=O)Nc2ccc(OC(F)(F)F)cc2)cc1 0.09%, O=C1/C(=C\c2ccccc2Cl)SC(=S)N1CCC(=O)N1CCCc2ccccc21 -0.64%, CC(C)Oc1ccc(/C=C(\NC(=O)/C=C/c2ccco2)C(=O)NCCc2nc3ccccc3[nH]2)cc1 0.27%, O=C(NN1C(=O)C2C3C=CC(O3)C2C1=O)c1ccccc1 (stereo not given) -0.16%, COc1cc2c3c(c1)/C(=C1/SC(=S)NC1=O)C(=O)N3C(C)(C)C=C2C -0.69%, CN(C)c1ccc(/C=N/NC(=O)c2ccc(Cn3cc(Br)cn3)o2)cc1 -0.04%, COCC(C)NC(=O)CSc1nc2nn(-c3ccccc3)c(=O)c-2c2n1CCCCC2 (stereo not given) -1.27%, CN(C)C(=O)c1ccc2c(c1)C1C3CCC(C3)C1C(c1ccccc1)N2 (stereo not given) -0.17%, N=c1n(CCc2ccccc2)c2ccccc2n1Cc1ccccc1F -0.46%, COc1ccc(C2NC(=S)NC3=C2CCc2ccccc23)cc1OC (stereo not given) 0.96%, CCCn1c(N)c(C(=O)CSc2nc3ccccc3c(=O)n2-c2ccc(OC)cc2)c(=O)[nH]c1=O 0.00314%, CC(C)c1nccn1S(=O)(=O)c1cc([N+](=O)[O-])ccc1Cl 1.71%, O=c1cc(-c2ccccc2)[nH]c2cc(F)ccc12 -0.1%, COc1ccccc1N1CCN(CC(=O)NCCc2ccc(S(N)(=O)=O)cc2)CC1 0.00253%, COc1ccc(OC)c(-c2csc(NC(=O)C3=NNC(=O)CC3)n2)c1 -1.87%, COc1ccc(OCC(=O)Nc2cc(C)c(Cl)cc2OC)c([N+](=O)[O-])c1 0.12%, CC1CCN(S(=O)(=O)c2ccc3ncn(CC(=O)N(C)C4CCCCC4)c(=O)c3c2)CC1 -2.09%, CCc1nc2ccccc2c(C(=O)OC2CCCCC2=O)c1C (stereo not given) 0.11%, CCOC(=O)C1(Cc2cccc(OC)c2)CCN(C(C)COC)CC1 (stereo not given) -0.66%, O=C(CSc1nnc(-c2ccncc2)o1)NCc1ccc(Cl)cc1 -0.01%, CC(C)(C)CN1CCNC(=O)C1CC(=O)NC1Cc2ccccc2C1 (stereo not given) -0.72%, Cc1cccc(NC(=S)N(CCN(C)C)C(C)c2ccco2)c1 (stereo not given) 0.05%, CC(C)(C)[C@H]1C=C(C(=O)NCc2ccccc2)O[C@@H](OCc2ccc(CO)cc2)C1 -1.79%, CCC(C)(C)NC(=O)c1cc([N+](=O)[O-])ccc1N1CCCCC1 -0.54%, CCCn1nc(Oc2nc(NC(C)C)nc(N(C)C)n2)ccc1=O 0.03%, Nc1c(-c2ccc(F)cc2)cnc2ncnn12 1.8%, O=C(CN1CCN(C/C=C/c2ccccc2)CC1)Nc1ccc(F)cc1F -0.37%, O=C(CP(=O)(c1ccccc1)c1ccccc1)N1CCOCC1 0.42%, CC(=O)C1=C(C)NC2=C(C(=O)CC(C)(C)C2)C1C (stereo not given) -0.01%, CN1C(=O)/C(=C/c2ccco2)SC1=Nc1cccc(C(=O)O)c1 -0.55%, Cc1cccc(-n2c(Cc3cc(=O)[nH]c(=O)[nH]3)nnc2SCC(=O)Nc2cccc(C(F)(F)F)c2)c1 0.37%, Cc1ccc(OCC(=O)NNC(=S)NCc2ccccc2)cc1 0.08%, CN(C)Cc1ccc(F)cc1Sc1cc(Cl)ccc1Cl -0.14%, CCOc1cc(CNn2c(C)nnc2SCC(=O)NC(C)(C)C)ccc1OCC(=O)NC(C)(C)C -0.27%, CC1=NNC(=O)C1CCC(=O)N/N=C\c1ccc(Cl)c(Cl)c1 (stereo not given) -0.00164%, Cc1ccc2nc(-c3ccccn3)cc(C(=O)Nc3ccc4c(c3)OCO4)c2c1 4.14%, Cc1ccccc1-n1nc(SCC(=O)O)sc1=S -0.13%, CC(=O)Nc1ccccc1C(=O)C(=O)Nc1ccc(F)cc1 -3.37%, CN(C)/C=C/C(=O)c1cnc2sccn2c1=O 0.12%
